Reference: PubChem BioAssay (Tox21)
Values joined by “and” are separate entries in the source; they are usually repeats but may differ in a detail not shown here. Identical values can stand only once. Active and inactive are the calls of the source. Unless noted, the call rests on the fitted dose curve; in most records, active means well fitted curve in the direction sought with a large enough effect in the repeat runs; inconclusive means weak or mixed curves; inactive means no such curve, though single readings can be large; an effect the other way counts as inactive or inconclusive.

Columns and labels:
[1] = qHTS assay to test for compound auto fluorescence at 535 nm (green) in HEK293 cells (AID 720680)
[2] = qHTS assay to test for compound auto fluorescence at 460 nm (blue) in HEK293 cell free culture (AID 720681)
In short: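 Compounds were added to cell-free DMEM with 10% FBS and fluorescence read directly. The blue channel used 405 nm excitation and 460 nm emission, with triamterene as the reference fluorophore.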

[3] = qHTS assay to test for compound auto fluorescence at 535 nm (green) in HEK293 cell free culture (AID 720682)
In short: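 Compounds were pin-transferred into cell-free DMEM with 10% FBS, and green fluorescence was read at excitation 485 nm and emission 535 nm. Intensities were expressed as fluorescein-equivalent values.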

[4] = qHTS assay to test for compound auto fluorescence at 590 nm (red) in HEK293 cell free culture (AID 720683)
In short: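 Cell-free wells of DMEM with 10% FBS received compound, and intrinsic fluorescence was read at excitation/emission 540/590 nm. Values expressed as equivalence to Rose Bengal sodium.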

[5] = qHTS assay to test for compound auto fluorescence at 590 nm (red) in HepG2 cell free culture (AID 720684)
In short: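 Compounds are added to culture medium (MEM, 10% FBS) lacking cells, then fluorescence is read at excitation 540 nm, emission 590 nm, with Rose Bengal sodium as the equivalency standard.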

[6] = qHTS assay to test for compound auto fluorescence at 460 nm (blue) in HepG2 cell free culture (AID 720685)
In short: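 Compound (23 nL) or DMSO pinned into cell-free MEM with 10% FBS; blue fluorescence read at 405/460 nm excitation/emission, expressed as auto-fluorescence equivalency to triamterene.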

[7] = qHTS assay to test for compound auto fluorescence at 535 nm (green) in HepG2 cell free culture (AID 720686)
[8] = qHTS assay to test for compound auto fluorescence at 460 nm (blue) in HepG2 cells (AID 720687)
In short: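 HepG2 cells in MEM with 10% FBS, attached overnight at 37 C, were exposed to compound or DMSO for 1 hr at 37 C, 5% CO2. Blue fluorescence was read at 405/460 nm, with triamterene as reference fluorophore.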

[9] = target: Glucocorticoid receptor (Homo sapiens) (UniProt P04150); test: qHTS assay to identify small molecule agonists of the glucocorticoid receptor (GR) signaling pathway (AID 720691; active means well fitted activation curve with a large enough effect in the signal ratio in the repeat runs, not every such curve was filed as active; inconclusive means weak or mixed curves, or effect the other way; inactive means no such curve, though single readings can be large or run the other way; the % refers to the signal ratio; further: potency means the concentration at half of the fitted maximal effect)
In short: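 GR-bla HeLa cells carrying a GRE-driven beta-lactamase reporter, exposed to compounds for 18 h at 37 C. Reporter activation read as fluorescence after 2 h with LiveBLAzer B/G FRET substrate at room temperature.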

[10] = target: Glucocorticoid receptor (Homo sapiens) (UniProt P04150); test: qHTS assay to identify small molecule antagonists of the glucocorticoid receptor (GR) signaling pathway (AID 720692; active means well fitted inhibition curve with a large enough effect in the signal ratio in the repeat runs, not every such curve was filed as active; inconclusive means weak or mixed curves, or effect the other way; inactive means no such curve, though single readings can be large or run the other way; the % refers to the signal ratio; further: potency means the concentration at half of the fitted maximal effect)
In short: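 GR-bla HeLa cells carrying a GRE-driven beta-lactamase reporter received compound after 4 h plating, then dexamethasone (5 nM final). After 18 h at 37C, the FRET substrate was loaded for 2 h at room temperature and fluorescence read.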

[11] = qHTS assay to identify small molecule antagonists of the glucocorticoid receptor (GR) signaling pathway - cell viability counter screen (AID 720693); further: nearly all actives have a fitted effect of over 55% in size
[12] = qHTS assay for identifying genotoxic compounds that show differential cytotoxicity against isogenic chicken DT40 cell lines with known DNA damage response pathways - wild type cell line (AID 743012); further: nearly all actives have a fitted effect of over 60% in size; further: potency means the concentration at half of the fitted maximal effect
In short: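 Wild-type DT40 cells (300/well) exposed to compounds for 40 hours at 37 C/5% CO2. Viability read by CellTiter-Glo luminescence after 30 min at room temperature.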

[13] = qHTS assay for identifying genotoxic compounds that show differential cytotoxicity against isogenic chicken DT40 cell lines with known DNA damage response pathways - Rev3 mutant cell line (AID 743014); further: nearly all actives have a fitted effect of over 55% in size; further: potency means the concentration at half of the fitted maximal effect
[14] = qHTS assay for identifying genotoxic compounds that show differential cytotoxicity against isogenic chicken DT40 cell lines with known DNA damage response pathways - Rad54/Ku70 mutant cell line (AID 743015); further: nearly all actives have a fitted effect of over 60% in size; further: potency means the concentration at half of the fitted maximal effect
[15] = qHTS assay to identify small molecule antagonists of the androgen receptor (AR) signaling pathway - cell viability counter screen (AID 743033; further: nearly all actives have a fitted effect of over 45% in size; further: potency means the concentration at half of the fitted maximal effect)
[16] = target: Androgen receptor (Homo sapiens) (UniProt P10275); test: qHTS assay to identify small molecule antagonists of the androgen receptor (AR) signaling pathway (AID 743035; active means well fitted inhibition curve with a large enough effect in the signal ratio in the repeat runs, not every such curve was filed as active; inconclusive means weak or mixed curves, or effect the other way; inactive means no such curve, though single readings can be large or run the other way; the % refers to the signal ratio)
In short: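 HEK293 cells stably carrying UAS-beta-lactamase reporter, 2,000/well, given compounds plus R1881 agonist and incubated 16 h at 37C. LiveBLAzer B/G FRET substrate then added for 2 h at room temperature before fluorescence reading.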

[17] = target: Androgen receptor (Homo sapiens) (UniProt P10275); test: qHTS assay to identify small molecule agonists of the androgen receptor (AR) signaling pathway using the MDA cell line (AID 743040; further: nearly all actives have a fitted effect of over 20% in size; further: potency means the concentration at half of the fitted maximal effect); conditions: MDA-kb2 AR-luc cells, MMTV luciferase, 16 h; activity change: at 70.3 µM (top of the series), stronger effect = higher value
In short: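 Human breast carcinoma MDA-kb2 reporter cells (MMTV-luc, AR/GR elements) were treated for 16 h at 37C in 0% CO2 following a 5 h settling period. Signal was quantified by ONE-Glo luminescence.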

[18] = qHTS assay to identify small molecule antagonists of the androgen receptor (AR) signaling pathway using the MDA cell line - cell viability counter screen (AID 743041; further: nearly all actives have a fitted effect of over 45% in size; further: potency means the concentration at half of the fitted maximal effect)
In short: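 Same-well cytotoxicity was assessed by CellTiter-Fluor in MDA-kb2 AR-luc cells after 16 h of compound treatment under R1881 agonism.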

[19] = target: Androgen receptor (Homo sapiens) (UniProt P10275); test: qHTS assay to identify small molecule antagonists of the androgen receptor (AR) signaling pathway using the MDA cell line (AID 743042; further: nearly all actives have a fitted effect of over 55% in size)
In short: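 MDA-kb2 breast carcinoma cells carrying MMTV-luciferase (AR/GR responsive) were co-treated with compounds and the agonist R1881 for 16 h at 37C. Inhibition read as ONE-Glo luminescence; CellTiter-Fluor fluorescence measured in parallel for cytotoxicity.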

[20] = target: Androgen receptor (Homo sapiens) (UniProt P10275); test: qHTS assay to identify small molecule agonists of the androgen receptor (AR) signaling pathway (AID 743036; active means well fitted activation curve with a large enough effect in the signal ratio in the repeat runs, with a control signal flat, not every such curve was filed as active; inconclusive means weak or mixed curves, or effect the other way; inactive means no such curve, though single readings can be large or run the other way; the % refers to the signal ratio)
In short: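 Activation was read as beta-lactamase FRET signal from LiveBLAzer B/G substrate, added for 2 h at room temperature. Before that, GeneBLAzer AR-UAS-bla GripTite (HEK293) cells had 16 h compound exposure at 37C.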

Measured: Potency

Androgen receptor (Homo sapiens), sequence (P10275 whole entry, looked up): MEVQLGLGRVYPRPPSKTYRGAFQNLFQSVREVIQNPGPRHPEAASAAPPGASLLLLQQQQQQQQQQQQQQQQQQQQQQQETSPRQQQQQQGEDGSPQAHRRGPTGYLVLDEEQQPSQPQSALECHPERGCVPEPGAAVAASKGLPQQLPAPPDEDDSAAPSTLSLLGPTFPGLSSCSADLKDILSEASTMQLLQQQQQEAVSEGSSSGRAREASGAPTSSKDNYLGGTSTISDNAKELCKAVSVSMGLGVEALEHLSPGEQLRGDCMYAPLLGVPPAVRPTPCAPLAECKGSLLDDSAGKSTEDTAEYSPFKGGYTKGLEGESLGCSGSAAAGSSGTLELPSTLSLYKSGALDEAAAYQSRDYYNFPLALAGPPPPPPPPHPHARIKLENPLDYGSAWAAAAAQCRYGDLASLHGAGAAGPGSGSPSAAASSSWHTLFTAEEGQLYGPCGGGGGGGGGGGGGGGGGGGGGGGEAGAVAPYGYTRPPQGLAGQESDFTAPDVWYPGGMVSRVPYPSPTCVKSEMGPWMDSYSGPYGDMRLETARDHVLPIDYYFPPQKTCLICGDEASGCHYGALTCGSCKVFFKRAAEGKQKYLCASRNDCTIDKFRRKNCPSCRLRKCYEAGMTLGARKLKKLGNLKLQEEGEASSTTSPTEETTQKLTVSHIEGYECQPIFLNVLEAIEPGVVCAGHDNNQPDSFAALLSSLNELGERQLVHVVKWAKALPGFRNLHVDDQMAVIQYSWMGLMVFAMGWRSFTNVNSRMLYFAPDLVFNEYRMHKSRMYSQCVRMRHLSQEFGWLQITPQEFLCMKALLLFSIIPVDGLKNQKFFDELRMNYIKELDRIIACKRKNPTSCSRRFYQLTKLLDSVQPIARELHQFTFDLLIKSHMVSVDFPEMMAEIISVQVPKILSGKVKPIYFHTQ
Glucocorticoid receptor (Homo sapiens), sequence (P04150 whole entry, looked up): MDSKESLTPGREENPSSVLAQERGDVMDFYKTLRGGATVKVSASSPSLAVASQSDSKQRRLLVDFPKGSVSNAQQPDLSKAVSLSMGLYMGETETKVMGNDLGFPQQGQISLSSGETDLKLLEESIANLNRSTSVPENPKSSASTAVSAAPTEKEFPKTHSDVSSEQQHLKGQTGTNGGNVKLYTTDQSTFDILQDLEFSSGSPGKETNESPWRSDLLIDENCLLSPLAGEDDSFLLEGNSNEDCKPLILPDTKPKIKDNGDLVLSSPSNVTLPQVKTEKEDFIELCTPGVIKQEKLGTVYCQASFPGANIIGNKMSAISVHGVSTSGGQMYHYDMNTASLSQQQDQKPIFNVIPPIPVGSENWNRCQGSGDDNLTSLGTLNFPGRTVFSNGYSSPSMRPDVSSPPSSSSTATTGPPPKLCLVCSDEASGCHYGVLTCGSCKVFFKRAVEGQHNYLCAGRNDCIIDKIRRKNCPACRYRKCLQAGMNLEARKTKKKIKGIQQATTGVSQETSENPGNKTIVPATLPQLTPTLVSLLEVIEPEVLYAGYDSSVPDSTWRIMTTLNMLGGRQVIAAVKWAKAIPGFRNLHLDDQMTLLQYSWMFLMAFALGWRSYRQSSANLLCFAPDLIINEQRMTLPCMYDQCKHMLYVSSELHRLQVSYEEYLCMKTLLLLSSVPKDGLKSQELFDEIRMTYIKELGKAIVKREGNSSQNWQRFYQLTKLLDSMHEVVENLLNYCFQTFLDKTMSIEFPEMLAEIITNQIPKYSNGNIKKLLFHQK

O=C(O)COc1cc(Cl)c(Cl)cc1Cl
not listed: [20]
inactive: all other assays above

CN(C)c1ccc(N=O)cc1
active: [10] 38900 nM | [12] 1.73 µM and 1.93 µM | [13] 546 nM and 1.93 µM | [14] 1.37 µM and 1.72 µM | [15] 12.3 µM and 43.6 µM | [18] 54.6 µM and 27.3 µM
not listed: [11] | [16] | [17] | [19] | [20]
inactive: all other assays above

O=C(O)C(Cl)(Cl)Br
not listed: [16] | [17] | [19] | [20]
inactive: all other assays above

C[N+]1(CCF)[C@@H]2CC[C@H]1CC(OC(=O)C(O)(c1ccccc1)c1ccccc1)C2 (some centres not stated)
not listed: [16] | [17] | [19] | [20]
inactive: all other assays above

FC(F)OC(F)(F)C(F)Cl (configuration not stated)
not listed: [11]
inactive: all other assays above

C=CCc1ccc(OC(=O)Cc2ccccc2)c(OC)c1
not listed: [11] | [12] | [13] | [14] | [16] | [17] | [19] | [20]
inactive: all other assays above

O=C(NC(=O)c1cc(F)c(F)cc1Cl)Nc1cc(F)ccc1N1CCC(C(=O)O)CC1
not listed: [10] | [11] | [12] | [16] | [17] | [19] | [20]
inactive: all other assays above

CN1C(=O)CN=C(c2ccccc2)c2cc([N+](=O)[O-])ccc21
active: [9] 338 nM [inconclusive] | [17] 1880 nM
not listed: [10] | [14] | [16]
inactive: all other assays above
